Compound activity as filed in PubChem.
RORg inh: inhibitors of mouse ROR gamma transcriptional activity; P51450; Drosophila S2 Gal4-RORgamma UAS-luciferase reporter, 20 h; Potency, µM (titrated, usually from 53.6 µM), for the others: top-dose activity change, negative = inhibition, most hits filed as inhibitors; 5.4% of 310,000 active; note: potency is the fitted concentration of half-maximal effect; nearly all actives have a fitted effect of over 60% in size
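Compounds are pin-transferred onto Drosophila Schneider cells expressing a copper-inducible Gal4–ROR gamma transactivation domain fusion. After 1 hr, copper sulfate is added to 700 uM final; luciferase is read 20 hr later.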
B2AR arrestin: agonists driving beta-arrestin recruitment to human beta2-adrenergic receptor | beta-arrestin recruitment to beta2AR, cell-based reporter | P07550 | Potency, µM (highest dose often 46.1 µM), inactives show top-dose activation, actives largely listed as activators | 0.02% of 330,000 active | AID 492947;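 note: potency is the fitted concentration of half-maximal effect; 0% = DMSO controls and full agonism = EC100 isoproterenol or metaproterenol; nearly all actives have a fitted effect of over 65% in size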
TSHR antag: human thyrotropin receptor antagonism. P16473. TSHR-expressing cells, TSH-stimulated cAMP HTRF, 2 h; active compounds read low. AID 504810. activity change, negative = inhibition, % at 11.5 µM. 0.2% of 330,000 active;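 active = activity change below a set negative limit, meaning inhibition stronger than a set level, cut at about -70% in these data; inconclusive = activity change between two set negative limits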
Target sequence (P16473 whole entry, looked up): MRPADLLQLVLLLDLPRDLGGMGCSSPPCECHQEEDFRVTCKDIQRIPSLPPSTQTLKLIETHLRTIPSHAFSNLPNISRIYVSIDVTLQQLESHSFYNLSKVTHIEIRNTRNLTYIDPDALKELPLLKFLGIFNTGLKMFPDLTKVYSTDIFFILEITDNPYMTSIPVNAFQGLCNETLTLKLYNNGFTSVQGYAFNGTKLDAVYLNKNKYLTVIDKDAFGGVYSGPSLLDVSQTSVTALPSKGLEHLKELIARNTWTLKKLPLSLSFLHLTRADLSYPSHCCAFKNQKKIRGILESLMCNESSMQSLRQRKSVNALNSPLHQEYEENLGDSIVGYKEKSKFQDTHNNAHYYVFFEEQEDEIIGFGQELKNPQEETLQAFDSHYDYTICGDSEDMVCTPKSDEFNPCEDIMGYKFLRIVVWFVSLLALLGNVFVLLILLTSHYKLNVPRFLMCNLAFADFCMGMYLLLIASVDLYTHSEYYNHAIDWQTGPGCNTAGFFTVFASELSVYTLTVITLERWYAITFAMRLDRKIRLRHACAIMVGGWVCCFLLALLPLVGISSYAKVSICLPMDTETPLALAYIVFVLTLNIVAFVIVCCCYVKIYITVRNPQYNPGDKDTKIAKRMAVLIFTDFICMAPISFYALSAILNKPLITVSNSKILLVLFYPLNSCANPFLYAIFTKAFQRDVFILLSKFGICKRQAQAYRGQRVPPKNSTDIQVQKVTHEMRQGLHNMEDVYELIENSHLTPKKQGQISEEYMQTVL
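Read-out is FRET at 665 nm (cryptate excitation 337 nm) from a cryptate-tagged anti-cAMP antibody, competed by cell cAMP against cAMP-d2. Compounds are tested on freshly harvested TSHR cells challenged with 4nM TSH (EC80) for 2 hours at 37 deg C.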
VP16 counter: inhibits Gal4-VP16 luciferase reporter, ROR gamma counter-screen; Drosophila S2 Gal4-VP16 UAS-luciferase, luminescence, 20 h; Potency, µM (titrated, usually from 53.6 µM), for the others: top-dose activity, negative = inhibition, usual class: inhibitors; 3.5% of 310,000 active;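 note: Gal4-VP16 expression switched on by copper sulfate through the metallothionein promoter; potency is the fitted concentration of half-maximal effect; nearly all actives have a fitted effect of over 50% in size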
ELG1 DNA repair: inhibitors of ELG1-dependent DNA repair in HEK293T cells. HEK293T ELG1-luciferase reporter, luminescence, 16 h; DNA damage induced by 5-fluorouridine. 2.3% of 330,000 active. Potency, µM (highest dose often 46.1 µM), inactives show at the highest dose activity change, negative = inhibition, hits mostly inhibitors; note: potency is the fitted concentration of half-maximal effect; nearly all actives have a fitted effect of over 55% in size
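Step one: seed 2,000 cells per well. Step two: pin-transfer compound or DMSO alongside 5-fluorouridine. Step three: incubate 16 hr, 37 °C, 5% CO2. Step four: add ONE-Glo, wait 30 min, read luminescence.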
* hit, by the source's call; ? = inconclusive; . = not tested or not shown; [ ] = remark or other dose. Rows were chosen to be rich in hits. Some 7.5% of all compounds tested hit in one or more screens of this group. Unless noted, calls come from the whole dose curve; as a rule, active = well fitted curve in the direction sought with a large enough effect; inconclusive = small, poorly fitted or top-dose-only effect, or another doubt; inactive = no such curve, though single readings can be large; an effect the other way counts as inactive or inconclusive. Unless noted, % is set by controls: 0 for no effect and ±100 for the full control effect.

SMILES	RORg inh	B2AR arrestin	TSHR antag	VP16 counter	ELG1 DNA repair
CN(C)c1ccc(Nc2nc(N)c([N+](=O)[O-])c(N3CCOCC3)n2)cc1	24%	-2%	-10	-2%	16µM*
CC(=O)c1ccc(NC(=O)CN(c2c(C)cccc2C)S(C)(=O)=O)cc1	29%	-1%	3	4%	?
COCCNc1ncnc2ccc(-c3ccoc3)cc12	3%	.	.	6%	.
COc1ccc(NC(=O)c2ccc3c(c2)NC(=O)CS3)cc1	.	0%	-7	.	?
COC(=O)c1c(-c2ccc(Br)cc2)csc1NC(=O)Cc1ccc(OC)c(OC)c1	?	0%	-29	?	18µM*
CCOc1ccc2nc(NC(=O)c3cccnc3)sc2c1	?	-1%	-5	-14%	?
COc1ccc(/C=N/NC(=O)c2nc(-c3ccccc3)cc(-c3ccccc3)n2)cc1O	41%[10 µM]	3%	-31	-15%	6.5µM*
COCCCn1[nH]c2c3c(ccc2c1=O)C(=O)c1ccccc1C3=O	16µM*	0%	-12	?	26µM*
FC(F)(F)c1cccc(NC(=S)NNC(=S)NCc2ccccc2)c1	?	-1%	-10	?	?
Cc1ccc(NC(=S)/N=C(\N)Nc2nc(C)c3ccccc3n2)cc1C	1µM*	0%	19	1µM*	?
COc1ccc(OC)c(NC(=O)c2cc3ccccc3o2)c1	28%	0%	-8	4%	6%
CC(=O)Nc1cccc(NC(=O)CSc2nc(C3CC3)nc3ccccc23)c1	5%	-1%	-3	7%	18µM*
CC1=CCC2CC1C2(C)C (centres undefined)	-1%	.	.	-1%	.
N#C/C(=C(/O)c1ccc(C(=O)c2ccccc2)cc1)c1nc2ccccc2[nH]1	5%	-1%	-1	14%	-2%
CCOc1ccccc1-c1nnc2n1N=C(c1ccccc1OC)CS2	?	.	.	-3%	.
Cn1c(=O)c2c(nc(N3CCCCC3)n2CCSc2nc3ccccc3s2)n(C)c1=O	36%	0%	3	-8%	-23%
N/C(Cc1ccc([N+](=O)[O-])cc1)=N\OC(=O)C(c1ccccc1)c1ccccc1	?	-1%	-13	10µM*	0%
CCc1ccc(NC(=O)C(=S)NC2CCCCC2)cc1	2%	0%	-10	-13%	?
Cc1c(C(=O)Nc2ccccn2)oc2c(Cl)cccc12	.	0%	-11	.	?
CN1CCN(c2ccc(NC(=O)N3CCc4ccccc43)cc2)CC1	10µM*	0%	-8	8.9µM*	?
N#Cc1cccc(-c2nc3cnc(N4CCOCC4)nc3n(C[C@H]3CCCO3)c2=O)c1	-14%	.	.	0%	.
Cc1ccc2nc(-c3ccccn3)cc(C(=O)NCCc3ccc(F)cc3)c2c1	10µM*	-1%	12	-7%	-2%
CCN(Cc1ccncc1)C(=S)NCc1ccccc1	6%	0%	-1	1%	-2%
COc1cccc(NC(=S)N2c3ccccc3CC2C)c1 (centres undefined)	22µM*	0%	15	?	-2%
COc1ccc(-c2cc(C(=O)N/N=C/c3sccc3C)c3ccccc3n2)c(OC)c1	4.5µM*	0%	.	?	?
SMILES	RORg inh	B2AR arrestin	TSHR antag	VP16 counter	ELG1 DNA repair
CC(C)(C)c1cc(C(=O)/C=C/c2ccc(C(=O)O)cc2)cc(C(C)(C)C)c1	7.1µM*	.	.	?	.
COc1ccc(/C=C/c2ccc3cccc(O)c3n2)cc1Br	2µM*	0%	-1	3.2µM*	?
COc1cc(CNC(=O)c2ccc(Cn3nc(C)c(Cl)c3C)o2)cc(OC)c1	21%	0%	-5	-1%	18µM*
COc1ccc(CCNC(=O)C(=O)NCC2OCCN2S(=O)(=O)c2ccc(OC)c(OC)c2)cc1 (centres undefined)	-2%	0%	17	3%	?
COc1ccc(/C=C(\C#N)C(=O)N2COCC2(C)C)cc1	-1%	1%	-75*	-5%	?
CC(C)Cc1ccc(/C=C/C(=O)NC2CC2)cc1	?	0%	-2	16µM*	?
COCCNC(=S)N/N=C(\C)c1ccc(-n2ccnc2)cc1	6.3µM*	0%	-2	7.1µM*	-16%
Cc1cccc(C)c1NC(=S)N=Nc1c(O)n(C)c2ccc(S(=O)(=O)N3CCOCC3)cc12	1.3µM*	-1%	-4	4.5µM*	?
CCN(C(=O)c1cnc(NC(C)C)cc1C(F)(F)F)c1ccc(Cl)cc1	20%	0%	-6	4%	18µM*
CC1=NN(C(=O)c2c(Br)c(C)nn2C)C(O)(C(F)(F)F)C1 (centres undefined)	20µM*	0%	22	?	4%
CN1/C(=C/C(=S)NC(=O)C2(C)CC2(Cl)Cl)C(C)(C)c2ccccc21 (centres undefined)	4.5µM*	13%	2	?	?
CC(=O)c1cccc(NCC(=O)N2CCN(S(=O)(=O)c3ccccc3)CC2)c1	.	0%	0	.	9%
CN(C)C(=O)c1ccc(-c2cncnc2N2CCNCC2)cc1	7%	.	.	-2%	.
Cc1ccc(C(=O)NC(=S)NCC2CCCO2)cc1 (centres undefined)	16µM*	-1%	-7	-21%	?
O=C(Cn1ncc(Cl)c(Cl)c1=O)NCC1CCCCC1	?	-1%	26	?	18µM*
Fc1ccc(-c2nnc(NC3=NCCCCC3)o2)cc1	2.8µM*	0%	-3	?	?
Cc1ccc(NC(=O)COc2ccc(CCO)cc2-n2nc3ccccc3n2)cc1C	0%	1%	4	-27%	18µM*
CCCCCCCCCCCCOCCCN	17%	.	.	-4%	.
CC(C)(C)NC(=O)COC(=O)c1c2c(nc3ccccc13)CCC2	-15%	0%	-1	0%	?
O=C(NNC1=NCCCCC1)c1cccc([N+](=O)[O-])c1	-4%	0%	-10	-12%	9%
Cc1ccccc1C(=O)NNc1ccc(-c2csnn2)cc1	10%	0%	5	4%	?
